# Data: PubChem BioAssay
# Activity calls are given as the source filed them.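 Rule for the calls, unless noted: active = luciferase signal above three times the same-plate solvent-only control wells; inactive = the rest.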
# How the values were obtained:
# [1] = P. berghei load reduction in hepatocytes – cell-based, HepG2, luciferase luminescence, HepG2 viability, primary screen (AID 624349; in the data active = parasite load remaining mostly below about 12%, no sharp cut-off; inactive = mostly above about 10%;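 note: 100% = mean of DMSO negative control wells on the same plate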); details: P. berghei liver stage in HepG2, luciferase luminescence, concentration not given here; parasite load remaining: stronger effect = lower value; viability: measured here: HepG2 viability without parasites
# [2] = target: 6-phosphogluconate dehydrogenase, decarboxylating (Homo sapiens) (UniProt P52209); test: inhibition of human phosphogluconate dehydrogenase – biochemical, recombinant enzyme, NADPH absorbance, primary screen (AID 1159550;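 active = at least 20% inhibition of 6-phosphogluconate dehydrogenase activity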); details: recombinant 6PGD, NADPH absorbance 341 nm; at 10 µM; stronger effect = higher value
# [3] = viability loss with induced miR-34 in A549 – imaging, A549 dox-inducible miR-34, nuclei and caspase counts, primary screen (AID 1347080;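 active = compounds whose cell count with miR-34 switched on is under 0.7 times the count with it off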); details: A549 miR-34 inducible, Hoechst nuclei count, 48 h
# [4] = target: Mitogen-activated protein kinase 7 (Homo sapiens) (UniProt Q13164); test: Gal4-ERK5 driven luciferase induction – cell-based, HTS, primary screen (AID 1508626); details: HeLa Gal4-ERK5 transactivation, 18 h, at 5 µM, stronger effect = higher value;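 note: luciferase driven by Gal4-ERK5 fusion binding five Gal4 sites before minimal TATA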
# Mitogen-activated protein kinase 7 (Homo sapiens), sequence (Q13164 whole entry, looked up, the tested form may be a part): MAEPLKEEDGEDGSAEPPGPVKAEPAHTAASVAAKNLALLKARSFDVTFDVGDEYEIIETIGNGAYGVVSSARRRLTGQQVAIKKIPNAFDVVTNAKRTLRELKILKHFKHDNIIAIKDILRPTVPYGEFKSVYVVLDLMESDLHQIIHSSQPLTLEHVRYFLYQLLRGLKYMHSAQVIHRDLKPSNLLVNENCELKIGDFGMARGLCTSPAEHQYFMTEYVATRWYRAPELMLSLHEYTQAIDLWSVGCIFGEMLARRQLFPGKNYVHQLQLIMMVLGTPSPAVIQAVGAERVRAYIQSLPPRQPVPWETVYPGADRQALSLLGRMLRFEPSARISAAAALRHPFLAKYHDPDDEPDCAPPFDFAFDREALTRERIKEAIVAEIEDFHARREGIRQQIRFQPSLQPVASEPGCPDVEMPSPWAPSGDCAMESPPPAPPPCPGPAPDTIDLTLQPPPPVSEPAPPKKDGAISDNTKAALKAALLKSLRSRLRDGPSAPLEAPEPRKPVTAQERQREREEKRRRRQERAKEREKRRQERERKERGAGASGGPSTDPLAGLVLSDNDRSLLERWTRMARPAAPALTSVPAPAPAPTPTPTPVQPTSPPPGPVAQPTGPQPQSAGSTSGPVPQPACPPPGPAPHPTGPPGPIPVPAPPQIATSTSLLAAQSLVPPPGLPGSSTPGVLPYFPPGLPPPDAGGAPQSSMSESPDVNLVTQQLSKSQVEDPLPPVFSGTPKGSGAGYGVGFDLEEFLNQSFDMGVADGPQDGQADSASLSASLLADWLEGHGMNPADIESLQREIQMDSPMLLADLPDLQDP
# 6-phosphogluconate dehydrogenase, decarboxylating (Homo sapiens), sequence (P52209 whole entry, looked up): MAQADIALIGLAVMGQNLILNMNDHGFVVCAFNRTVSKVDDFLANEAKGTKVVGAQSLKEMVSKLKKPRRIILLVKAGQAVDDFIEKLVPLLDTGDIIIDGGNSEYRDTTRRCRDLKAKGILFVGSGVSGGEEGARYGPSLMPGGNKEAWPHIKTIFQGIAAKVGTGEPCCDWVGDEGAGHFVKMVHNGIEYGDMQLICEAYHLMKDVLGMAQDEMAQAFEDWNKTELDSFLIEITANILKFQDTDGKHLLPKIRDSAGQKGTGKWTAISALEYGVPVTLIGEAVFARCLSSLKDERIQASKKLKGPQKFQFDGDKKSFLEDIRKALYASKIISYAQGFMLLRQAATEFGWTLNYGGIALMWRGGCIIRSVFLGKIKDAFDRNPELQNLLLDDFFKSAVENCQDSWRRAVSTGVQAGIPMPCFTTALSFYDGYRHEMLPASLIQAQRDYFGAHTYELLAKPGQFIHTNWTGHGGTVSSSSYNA
structure (smiles),measurement,setting,value
C1CCN2C[C@@H]3C[C@H](CN4CCCC[C@@H]34)[C@H]2C1,parasite load remaining,[1],83.5% (inactive)
same,viability,[1],82.9%
same,inhibition,[2],11% (inactive)
same,fold change,"[3]; stronger effect = lower value, cell number ratio, induced over uninduced",0.85 (inactive)
same,fold change,[3]; measured here: relative caspase fold change +Dox/-Dox,3.93
same,cell count,"[3]; measured here: total cells with miR-34 induction, stronger effect = lower value",10700
same,cell count,[3]; measured here: total cells without miR-34 induction,12500
same,luciferase signal,[4],68 AU (inactive)
